Assay results: PubChem BioAssay
Calls of active or inactive are those of the source.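 The calls were made as follows: active = visual image review flags a hit and inhibition of aggregation exceeds 20%; inconclusive = visual hit but inhibition at or below 20%; inactive = no hit on visual image review.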

assay: inhibitors of mutant huntingtin aggregation, primary screen, imaging, exon1htt(103Q)mCFP cells, high-content imaging (AID 483); conditions: exon1htt(103Q)mCFP cell line, aggregate imaging, at 2 µM; inhibition of aggregation: stronger effect = higher value; nuclei count: measured here: cell count, toxicity;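 also: compound exposure lasted 3 days before fixation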;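 as to nuclei count: percent of the per-plate median nuclei count of sample wells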

Row | Structure (SMILES) | inhibition of aggregation | nuclei count [%]
1 | CCOc1ccc(NC(=O)CN2CCN(CC(=O)Nc3ccc(F)c(F)c3)CC2)cc1 | -0.9% (inactive) | 105
2 | C=C(C)COc1ccc(-c2nc(N)ncc2Oc2ccccc2OCC)c(O)c1 | -19.9% (inactive) | 111
3 | Clc1ccccc1-c1nnc2sc(-c3ccccn3)nn12 | 24.3% (inactive) | 84.8
4 | CCOc1cccc(C(=O)Nc2cccc(-c3nc4ncccc4o3)c2C)c1 | 10.5% (inactive) | 103
5 | CCOC(=O)N1CCN(S(=O)(=O)c2cc(Cl)c(OC)cc2Cl)CC1 | -8.2% (inactive) | 100
6 | CCCCN(CC)S(=O)(=O)N1CCC(C(=O)NCc2ccc(F)cc2)CC1 | -1.2% (inactive) | 96.5
7 | Cc1ccc(Nc2nnns2)cc1C | -5% (inactive) | 105
8 | C=CCn1c(=O)/c(=C/c2ccc(O)cc2)s/c1=C(/C#N)c1nnc2n1CCCCC2 | 11.1% (inactive) | 112
9 | CC(=O)Nc1c(Cl)n(C(C)=O)c2ccccc12 | -9.1% (inactive) | 100
10 | COc1ccc(OC)c(S(=O)(=O)Nc2ccccc2C(=O)O)c1 | 0% (inactive) | 100
11 | Cc1ccc(C)c(NC(=O)C2CCC(C)(C(=O)O)C2(C)C)c1 (stereo not given) | 6% (inactive) | 98
12 | Oc1ccc(N2CCN(C(c3cccnc3)c3nnnn3Cc3ccccc3)CC2)cc1 (stereo not given) | -2.4% (inactive) | 118
13 | CC(C(=O)N1CCOCC1)N1c2cccc3cccc(c23)S1(=O)=O (stereo not given) | 8.6% (inactive) | 109
14 | Cc1nc2ccccn2c1/C(O)=C1\C(=O)C(=O)N(CCN2CCOCC2)C1c1cccs1 (stereo not given) | 0.3% (inactive) | 99.6
15 | COC(=O)c1cc(OC)c(OC)cc1NC(=O)CC1CCCCC1 | 0.4% (inactive) | 84.5
16 | COc1ccccc1C(=O)Nc1c2c(nn1-c1cccc(C)c1C)CS(=O)(=O)C2 | -7% (inactive) | 79.5
17 | CC(C)=CC(=O)Nc1ccc(Br)cc1 | -6.6% (inactive) | 73.9
18 | COc1cccc2c(=O)c3c(cnn3C)n(C)c12 | -31.5% (inactive) | 52.8
19 | O=C(c1noc2c1CCc1ccccc1-2)N1CCOCC1 | 18.9% (inactive) | 90.2
20 | CCN1CCN(C(=O)c2ccc3c(=O)n(C4CCCC4)c(=S)[nH]c3c2)CC1 | 8.5% (inactive) | 82.3

Row | Structure (SMILES) | inhibition of aggregation | nuclei count [%]
21 | CCC(Oc1ccc2ccccc2c1)C(=O)O (stereo not given) | -46.2% (inactive) | 129
22 | CC(=O)c1nnn(-c2nc(N3CCCC3)nc(N(c3ccccc3)c3ccccc3)n2)c1C | 2.6% (inactive) | 109
23 | COc1ccc(-n2cc(-c3ccccc3)c3c(N4CCN(CCO)CC4)ncnc32)cc1 | 3.6% (inactive) | 102
24 | O=C(N1CCCCCC1)N1CCN(S(=O)(=O)N2CCCCC2)CC1 | 9.2% (inactive) | 106
25 | OCC#CCSc1nnc(-c2ccccc2Br)o1 | -3.5% (inactive) | 110
26 | CC(C(=O)N1CCc2ccccc21)N1CCc2ccccc2C1 (stereo not given) | 16.1% (inactive) | 91.1
27 | C=CCN(CC=C)C(=O)CN1C(=O)c2ccccc2C1=O | 27.5% (inactive) | 83.2
28 | O=C(Cn1nnc2c(cnn2-c2ccc(F)cc2)c1=O)c1ccccc1F | -13.6% (inactive) | 104
29 | COc1cccc(-c2noc(CCC(=O)NC3CCCCC3)n2)c1 | -6.8% (inactive) | 112
30 | Cc1cc(C)c2cc(CN(CC3CCCO3)C(=O)NC3CCCCC3)c(=O)[nH]c2c1 (stereo not given) | -17.9% (inactive) | 109
31 | CCOc1cc(C)c(Cl)cc1S(=O)(=O)N(C)C | -26.4% (inactive) | 113
32 | COc1ccc(CCNS(=O)(=O)c2ccc3c(c2)CCN3C(=O)CCC(=O)O)cc1OC | 0.9% (inactive) | 125
33 | CCOc1ccc(OCc2cccc(C(=O)O)c2)cc1 | -11.5% (inactive) | 112
34 | O=c1c2ccccc2cnn1-c1nc2ccccc2s1 | -5.1% (inactive) | 98.1
35 | CCC(C)c1ccc(NC(=O)C2CC2)cc1 (stereo not given) | -13.6% (inactive) | 110
36 | O=C(CC1CCCCC1)NCc1ccccn1 | 11.3% (inactive) | 94.6
37 | CS(=O)(=O)N(CC(=O)N1CCN(c2cccc(Cl)c2)CC1)C1CCCCC1 | 11% (inactive) | 87.4
38 | Cc1ccc(N2CCN(C(=O)c3ccccc3Br)CC2)c(C)c1 | 0% (inactive) | 91.9
39 | COC(=O)c1c(N)nc(C)n1-c1ccc(OC)cc1 | 32.1% (active) | 70.1
40 | O=C(O)CC1CCCC(c2ccccc2)C1=O (stereo not given) | -35% (inactive) | 103
